Screen size: about 5,400 compounds; about 190 (3.5%) showed an effect of 50% or more. Shown is part of a subset that was picked to be rich in strong results.
system: Vero-E6; assay: primary screen, phospholipidosis by LipidTOX staining; higher = more effect of the substance; conditions: 10 µM
Method: To measure drug-induced PLD in Vero-E6 cells, we used the HCS LipidTOX Red Phospholipidosis Detection Reagent (Invitrogen, #H34351), which is non-toxic to cell growth and remains well retained after aldehyde fixation. In this setup, compounds (at 10 μM concentration) and controls (amiodarone: 10 μM concentration; DMSO: 0.1 v/v %) were added to clear-bottom, 384-well plates (PhenoPlate 384-well, black, optically clear flat bottom, tissue-culture treated, Revvity #6057302) using the Echo Liquid Handler (Labcyte).

Question: Which result_ITMP does the source give for `CNCCCC1(c2ccccc2)OC(C)(C)c2ccccc21` (stereo not drawn) here?
Answer: 29.5%

Question: For `N=C(N)SCCc1ccc(OCc2ccc([N+](=O)[O-])cc2)cc1`, which result_ITMP is on record?
Answer: 70%

Question: With `COc1ccccc1N1CCN(CCCCNC(=O)c2ccc(-c3ccc(C(C)=O)cc3)cc2)CC1` as the compound, how does the result_ITMP read?
Answer: 6.35%

Question: `C#Cc1cnc(O)nc1O` was tested. Which result_ITMP did it give?
Answer: -3.59%

Question: Which result_ITMP does the source give for `CCN(CC)CCCCNc1ncc2cc(-c3cc(OC)cc(OC)c3)c(NC(=O)NC(C)(C)C)nc2n1` here?
Answer: 90.1%

Question: With `Nc1ccc(S(=O)(=O)[O-])cc1` as the compound, how does the result_ITMP read?
Answer: -6.57%

Question: For `CC(=O)OCC1=C(C(=O)[O-])N2C(=O)[C@@H](NC(=O)CSc3ccncc3)[C@H]2SC1`, which result_ITMP is on record?
Answer: -1.36%

Question: With `CCCCCCCCCC(=O)OCCN1CCN(CCCN2c3ccccc3Sc3ccc(C(F)(F)F)cc32)CC1` as the compound, how does the result_ITMP read?
Answer: 5.56%

Question: With `Cc1cc(-c2cc(O)ccc2Cl)cc2nnc(Nc3ccc(OCCN4CCCC4)cc3)nc12` as the compound, how does the result_ITMP read?
Answer: -2.38%

Question: For `Cc1cc(CN)cc(C)c1NC(=O)c1ccc(-c2cc(Cl)ccc2Cl)o1`, which result_ITMP is on record?
Answer: 36.2%

Question: Which result_ITMP does the source give for `NCCCCCC(O)(P(=O)([O-])O)P(=O)(O)O` here?
Answer: -0.14%

Question: How did the result_ITMP turn out when `CC(=O)Nc1ccc(C(=O)NC(C)(C)C)cc1` was run?
Answer: -9.36%

Question: Which result_ITMP does the source give for `CC1(C)C(/C=C/C=C/C=C/C=C2/N(CCCCS(=O)(=O)[O-])c3ccc4ccccc4c3C2(C)C)=[N+](CCCCS(=O)(=O)[O-])c2ccc3ccccc3c21` here?
Answer: -0.75%

Question: `O=C(O)c1cnn(-c2nc3cc(Cl)c(OC(F)(F)F)cc3[nH]2)c1` was tested. Which result_ITMP did it give?
Answer: -2.3%

Question: `CCC(=O)Nc1cccc(Oc2nc(Nc3ccc(N4CCN(C)CC4)cc3OC)ncc2Cl)c1` was tested. Which result_ITMP did it give?
Answer: -5.58%

Question: For `O=c1[n-]c(=O)n(Cl)c(=O)n1Cl`, which result_ITMP is on record?
Answer: -11.2%

Question: For `Clc1ccc(C2(c3ccc(-c4cn[nH]c4)cc3)CCNCC2)cc1`, which result_ITMP is on record?
Answer: 96.9%

Question: For `OCCNCCCOc1cccc(Cl)c1Cl`, which result_ITMP is on record?
Answer: 55.4%

Question: For `C[C@]12CC[C@@H]3c4ccc(OC(=O)N(CCCl)CCCl)cc4CC[C@H]3[C@@H]1CC[C@@H]2OP(=O)([O-])[O-]`, which result_ITMP is on record?
Answer: -4.08%

Question: How did the result_ITMP turn out when `CN1CCN(CCCN2c3ccccc3Sc3ccc(S(=O)(=O)N(C)C)cc32)CC1` was run?
Answer: 50.3%

Question: For `Cc1cc2c(cc1CC(=O)c1sccc1S(=O)(=O)[N-]c1onc(C)c1Cl)OCO2`, which result_ITMP is on record?
Answer: -1.86%

Question: Which result_ITMP does the source give for `CN1C2CC(O)[C@H]1C[C@@H](OC(=O)[C@H](CO)c1ccccc1)C2` (mixture of isomers) here?
Answer: -3.11%

Question: How did the result_ITMP turn out when `Cc1ccc(NC(=O)c2cccc(N(C)C)c2)cc1NC(=O)c1ccc(O)cc1` was run?
Answer: -6.05%

Question: For `CO[C@H]1CC[C@H](N(c2cc(C3=CCCCC3)sc2C(=O)[O-])C(=O)[C@H]2CC[C@H](C)CC2)CC1`, which result_ITMP is on record?
Answer: -0.87%

Question: For `NC(N)=NCCNS(=O)(=O)c1cccc2cnccc12`, which result_ITMP is on record?
Answer: -3.17%

Question: With `COC(=O)/C=C/C(=O)N[C@@H]1CC[C@@]2(O)C3Cc4ccc(O)c5c4[C@@]2(CCN3CC2CC2)[C@H]1O5` as the compound, how does the result_ITMP read?
Answer: -2%

Question: Which result_ITMP does the source give for `NCCC(O)(P(=O)([O-])O)P(=O)([O-])O` here?
Answer: -8.19%

Question: With `O=C(NOCC1CC1)c1ccc(F)c(F)c1Nc1ccc(I)cc1Cl` as the compound, how does the result_ITMP read?
Answer: 1.02%

Question: `CNC(=O)c1nn(C)c2c1C(C)(C)Cc1cnc(Nc3ccc(N4CCN(C)CC4)cc3)nc1-2` was tested. Which result_ITMP did it give?
Answer: 54.6%

Question: Which result_ITMP does the source give for `CC(=O)O[C@@]12CO[C@@H]1C[C@H](O)[C@@]1(C)C(=O)[C@H](O)C3=C(C)[C@@H](O)C[C@@](O)([C@@H](OC(=O)c4ccccc4)[C@H]21)C3(C)C` here?
Answer: -5.35%

Question: Which result_ITMP does the source give for `COc1c(C)c(C(=O)c2ccc(N)c(C(=O)[O-])c2)n2ccccc12` here?
Answer: -3.94%

Question: For `O=C([O-])c1ccccc1Nc1cc(Cl)ccc1C(=O)[O-]`, which result_ITMP is on record?
Answer: -3.54%

Question: `O=C(O)Cc1ccc(OCc2ccccc2)c(Cl)c1` was tested. Which result_ITMP did it give?
Answer: 2.22%

Question: For `CN1[C@@H]2C[C@@H](O)C[C@H]1[C@@H]1O[C@@H]12`, which result_ITMP is on record?
Answer: 17.2%

Question: How did the result_ITMP turn out when `COc1cc2c3cc1Oc1cc(ccc1O)C[C@@H]1c4c(cc(OC)c(O)c4Oc4ccc(cc4)C[C@@H]3N(C)CC2)CC[N+]1(C)C` was run?
Answer: -3.39%

Question: With `CN(C)CCC=C1c2ccccc2C=Cc2ccccc21` as the compound, how does the result_ITMP read?
Answer: 71.1%

Question: Which result_ITMP does the source give for `C[C@H](CCC(=O)O)[C@H]1CC[C@H]2[C@@H]3CC[C@@H]4C[C@H](O)CC[C@]4(C)[C@H]3CC[C@]12C` here?
Answer: -0.58%

Question: Which result_ITMP does the source give for `Cc1ccc(C(=O)c2ccc(CC(=O)[O-])n2C)cc1` here?
Answer: -3.18%

Question: With `CCCCc1nc(Cl)c(C(=O)O)n1Cc1ccc(-c2ccccc2-c2nnn[nH]2)cc1` as the compound, how does the result_ITMP read?
Answer: -4.07%

Question: `Cc1cccn2c(=O)c(-c3nn[n-]n3)cnc12` was tested. Which result_ITMP did it give?
Answer: -2.44%

Question: `C[C@]12CCC(=O)C=C1CC[C@@H]1[C@@H]2CC[C@@]2(C)[C@H]1CC[C@]2(O)C(=O)CO` was tested. Which result_ITMP did it give?
Answer: -5.73%

Question: How did the result_ITMP turn out when `O=C([O-])C1[O][Sb]2[O]C(=O)C([O]2)C(C(=O)[O-])[O][Sb]2[O]C(=O)C1[O]2` (stereo not drawn) was run?
Answer: -8.7%

Question: For `Fc1cc(-c2cccc3ncc(-c4cnn(C5CCNCC5)c4)nc23)cc(F)c1CN1CCOCC1`, which result_ITMP is on record?
Answer: 73.3%

Question: How did the result_ITMP turn out when `CCN(CC)CCOc1ccc(Nc2ncc3cc(-c4c(Cl)cccc4Cl)c(=O)n(C)c3n2)cc1` was run?
Answer: 24.2%

Question: `CCN(CC)C(=S)[S-]` was tested. Which result_ITMP did it give?
Answer: -6.15%

Question: With `COc1cc2ncc(-c3ccccc3)nc2cc1OC` as the compound, how does the result_ITMP read?
Answer: -10.1%

Question: How did the result_ITMP turn out when `N[C@@H](Cc1ccc(I)cc1)C(=O)O` was run?
Answer: -0.07%

Question: For `C[C@@H]([C@H](C)O)[C@H](N)C(=O)O`, which result_ITMP is on record?
Answer: 0.75%

Question: `CN1CCC[C@@H]1CCO[C@](C)(c1ccccc1)c1ccc(Cl)cc1` was tested. Which result_ITMP did it give?
Answer: 90.6%

Question: How did the result_ITMP turn out when `O=C(Nc1ccccc1)OCC(CN1CCCCC1)OC(=O)Nc1ccccc1` (stereo not drawn) was run?
Answer: 54.4%

Question: How did the result_ITMP turn out when `COc1cc(/C=C/C(=O)[O-])ccc1O` was run?
Answer: -1.05%

Question: With `CN(C)C(=O)C(CCN1CCC(O)(c2ccc(Cl)cc2)CC1)(c1ccccc1)c1ccccc1` as the compound, how does the result_ITMP read?
Answer: 67.2%

Question: How did the result_ITMP turn out when `C[C@]12CC[C@H](O)C[C@H]1CC[C@@H]1[C@@H]2CC[C@]2(C)[C@@H](c3ccc(=O)oc3)C[C@H]3O[C@]132` was run?
Answer: -2.23%

Question: With `CN[C@H](CC(C)C)C(=O)NC1C(=O)N[C@@H](CC(N)=O)C(=O)N[C@H]2C(=O)NC3C(=O)N[C@H](C(=O)N[C@@H](C(=O)O)c4cc(O)cc(O)c4-c4cc3ccc4O)[C@H](O)c3ccc(c(Cl)c3)Oc3cc2cc(c3O[C@@H]2OC(CO)[C@@H](O)[C@H](O)[C@H]2O[C@H]2C[C@](C)(N)[C@H](O)[C@H](C)O2)Oc2ccc(cc2Cl)[C@H]1O` (stereo partly drawn) as the compound, how does the result_ITMP read?
Answer: -7.09%

From publication PMC13083723 (Patterns, 2026)
